The panel holds about 79,000 compounds, 15% with a hit somewhere; the sample as a whole holds those more often. Cut-off read from the data, not from the text of the source: active = growth inhibition above about 70%; inactive = the rest.
Assays:
[1] = NCI Yeast Anticancer Drug Screen. Data for the rad50 strain (AID 155);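 note: 0% = growth of vehicle-only cultures of the same strain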; conditions: S. cerevisiae rad50 strain growth inhibition; at 50.0 µM; hits give high values
Method in brief: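 A DNA repair-deficient yeast mutant serves as the test organism; compound-induced growth inhibition is calculated against vehicle-treated cells.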

[2] = NCI Yeast Anticancer Drug Screen. Data for the mec2-1 strain (AID 157); conditions: S. cerevisiae mec2-1 strain, at 50.0 µM, hits give high values
Method in brief: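 Yeast mec2-1 mutant treated with compound. Readout: growth inhibition vs vehicle controls.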

[3] = NCI Yeast Anticancer Drug Screen. Data for the sgs1 mgt1 strain (AID 161);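 note: 0% = growth of cultures given vehicle only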; conditions: S. cerevisiae sgs1 mgt1 strain, at 50.0 µM, hits give high values
Method in brief: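 Inhibition of yeast growth, normalised to vehicle-treated controls, is reported for a strain bearing genetic alterations in DNA damage repair.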

[4] = NCI Yeast Anticancer Drug Screen. Data for the cln2 rad14 strain (AID 165);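 note: 0% = growth equal to vehicle treated cultures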; conditions: S. cerevisiae cln2 rad14 strain, at 50.0 µM, hits give high values
Method in brief: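 cln2 rad14 yeast strain; compound exposure; growth inhibition read vs vehicle controls.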

[5] = NCI Yeast Anticancer Drug Screen. Data for the bub3 strain (AID 167); conditions: S. cerevisiae bub3 mutant strain, at 50.0 µM, hits give high values
Method in brief: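 Inhibition values come from growth of compound-treated mutant yeast normalised to vehicle-treated controls.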

[6] = NCI Yeast Anticancer Drug Screen. Data for the mlh1 rad18 strain (AID 175); conditions: S. cerevisiae mlh1 rad18 strain growth inhibition; at 50.0 µM; hits give high values
Method in brief: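 Yeast w/ defined DNA-repair lesions; compound exposure; growth vs vehicle controls → % inhibition.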

Measured: growth inhibition

COc1ccc(Br)c(C=O)c1
inactive: [1] -10.1% | [2] -8.9% | [3] -5.65% | [4] 1.95% | [5] -7.45% | [6] -2.25%

COc1ccc(C2CC(c3ccccc3)=Nc3ccccc3S2)cc1 (configuration not stated)
inactive: [1] -12.1% | [2] -17.9% | [3] 16% | [4] -11.3% | [5] 25.2% | [6] 0.95%

COc1cccc(N=CNc2cccc(OC)c2)c1
inactive: [1] -36.2% | [2] -34.7% | [3] -17.4% | [4] 8.55% | [5] -11.8% | [6] -27.9%

O=c1n(CC2CO2)c(=O)n(CC2CO2)n1CC1CO1 (configuration not stated)
inactive: [1] 16.9% | [2] -5.75% | [3] 1.05% | [4] 8.35% | [5] -26.7% | [6] -8.8%

Cn1c(=O)c2[nH]c(CC(=O)O)nc2n(C)c1=O
inactive: [1] 29.5% | [2] 11% | [3] 33.8% | [4] 22.8% | [5] 0.85% | [6] 24.1%

NC(=S)N/N=C/c1ccc(Cl)cc1
inactive: [1] 47.5% | [2] 23.8% | [3] 41.5% | [4] 13.4% | [5] 22.9% | [6] 46.9%

COc1ccc2c(c1)Nc1ccccc1S2
inactive: [1] -23.9% | [2] -23.5% | [3] -26.6% | [4] -1.6% | [5] -14.6% | [6] -16.2%

CC(=O)NC(CCC(=O)c1ccccc1)C(=O)O (configuration not stated)
inactive: [1] 18.1% | [2] -4.95% | [3] 17.3% | [4] 5.05% | [5] 0% | [6] 16%

OCc1cccnc1
inactive: [1] -6.3% | [2] -36.9% | [3] 15.3% | [4] 9.55% | [5] -18.5% | [6] 5.75%

CN=S(=O)(OCCCCCOS(=O)(=NC)c1ccc(C)cc1)c1ccc(C)cc1 (configuration not stated)
inactive: [1] 3.75% | [2] -33.8% | [3] -22.9% | [4] -43.4% | [5] -41.3% | [6] -34.9%

C=C1C(=O)C2CCN1CC2
inactive: [1] 1.05% | [2] -15.8% | [3] -15.8% | [4] 2.95% | [5] -18.1% | [6] -21.2%

CCOC(=O)c1c[nH][nH]c1=O
inactive: [1] -9.05% | [2] -8.45% | [3] -3.55% | [4] -18.2% | [5] 7.85% | [6] 5.8%

CCOc1ccc(C(=O)NCC(C)C)cc1
inactive: [1] -1.2% | [2] 2.4% | [3] 26.6% | [4] -14.1% | [5] 9% | [6] -13.7%

O=C(O)c1ccc(OCc2ccccc2)cc1
inactive: [1] 12.6% | [2] 11.2% | [3] 38% | [4] -1.85% | [5] -28.1% | [6] 19.9%

Cc1cc(C)cc(OCC(=O)O)c1
inactive: [1] 16.6% | [2] 10.2% | [3] -10.6% | [4] -41% | [5] -4.45% | [6] 3.4%

Cc1ccc[n+](CCC(N)=O)c1
inactive: [1] -18.4% | [2] -41.4% | [3] -10.8% | [4] 1.2% | [5] -16.1% | [6] -6.75%

NC(=O)OCCO
inactive: [1] 19.2% | [2] 6.45% | [3] 10.9% | [4] 9.65% | [5] -2.35% | [6] 26.5%

S=c1nc(-c2ccccn2)c(-c2ccccn2)n[nH]1
inactive: [1] -11% | [2] -9.05% | [3] -1.2% | [4] 11% | [5] -21.8% | [6] -53.7%

CC(=O)NNC(=S)N/C=C/c1c(C)ccc([N+](=O)[O-])c1[N+](=O)[O-]
inactive: [1] -24.5% | [2] -35% | [3] -28.4% | [4] -31.9% | [5] -36% | [6] -2.8%

Nc1cc2ccccc2c(O)c1O
inactive: [1] 32.1% | [2] 35% | [3] 39.1% | [4] 20.7% | [5] 38% | [6] 14.2%

COc1cc(-c2ccc(NC(=O)CC(C)=O)c(OC)c2)ccc1NC(=O)CC(C)=O
inactive: [1] -17.8% | [2] -26.6% | [3] -3.35% | [4] -5.3% | [5] 5.95% | [6] -14%

Cc1cc2c3ccc(C)[n+](C)c3ccc2n1C
inactive: [1] -4.3% | [2] 5.9% | [3] 10.6% | [4] -66.6% | [5] 7.65% | [6] -5.25%

CC(C)(CC(=O)O)CC(=O)O
inactive: [1] 14.4% | [2] 1.15% | [3] 0% | [4] 23.8% | [5] 16.1% | [6] 14.8%

O=C(OCC1CCCO1)c1ccc([N+](=O)[O-])cc1 (configuration not stated)
inactive: [1] 2.05% | [2] 21.6% | [3] 12.9% | [4] 9.7% | [5] 30.9% | [6] 12.3%

CC1(C)OC2C(CO)OC(n3ccc(=O)[nH]c3=O)C2O1 (configuration not stated)
inactive: [1] 1.9% | [2] 0.9% | [3] -12.3% | [4] -7.3% | [5] 10.5% | [6] -4.35%

OC1Cc2ccccc2C1
inactive: [1] -32.5% | [2] -26.4% | [3] -17.6% | [4] -31.8% | [5] -28.1% | [6] -18.6%

Cc1ccc(S(=O)(=O)CCCl)cc1
inactive: [1] 6.8% | [2] -7.35% | [3] -21.9% | [4] -31.2% | [5] 5.3% | [6] 7.85%

COC(CCCl)c1ccc(Cl)cc1 (configuration not stated)
inactive: [1] 4.7% | [2] -43% | [3] -10.8% | [4] -4.5% | [5] -5.35% | [6] 26.8%

Clc1cccc(Cl)c1CSc1nc2ccccc2n2cccc12
inactive: [1] -13.3% | [2] -26.8% | [3] 5.2% | [4] 17.6% | [5] -29.9% | [6] -19%

C/C(=N\N=C(/C)c1cccc([N+](=O)[O-])c1)c1cccc([N+](=O)[O-])c1
inactive: [1] -5.75% | [2] -21% | [3] 17.5% | [4] -10.3% | [5] 16.4% | [6] -7.7%

O=c1[nH]c(=O)c2cc(Cl)cc(Cl)c2[nH]1
inactive: [1] -2.05% | [2] -15.3% | [3] -1.4% | [4] 14% | [5] 9.25% | [6] 7.3%

O=C1NCC2CCCC1C2 (configuration not stated)
inactive: [1] 6.5% | [2] -8.15% | [3] -9.3% | [4] -40.9% | [5] -13.4% | [6] 1.7%
